Experimental data: PubChem BioAssay AID1159580 (chemical genetic matrix, 2015)
Values joined by “and” are separate entries in the source; they are usually repeats but may differ in a detail not shown here. Identical values can stand only once. In all, about 5,500 compounds went through this assay and about 2,000 (36%) were called active. Not shown: some 18% with an inconclusive outcome. No stated cut-off is given here; in the data, active means normalized growth mostly below about 0.91 (no sharp cut-off); inconclusive means no clear call, values can overlap the other calls; inactive means mostly above about 0.92. Some of the results follow.

Assay: chemical genetic growth profiling, strain panel (AID 1159580);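 further: tested at 20 µM; growth read once vehicle control cultures reached saturation at 30 °C; 1 = growth at the plate median or of vehicle wells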
Conditions: S. cerevisiae deletion strains, growth OD
[1] = locus YAR019C, strain CDC15, stronger effect = lower value
[2] = locus YBL105C, strain PKC1, stronger effect = lower value
[3] = locus YBR135W, strain CKS1, stronger effect = lower value
[4] = locus YBR136W, strain MEC1, stronger effect = lower value
[5] = locus YBR160W, strain CDC28, stronger effect = lower value
[6] = locus YDL017W, strain CDC7, stronger effect = lower value
[7] = locus YDL028C, strain MPS1, stronger effect = lower value
[8] = locus YDL101C, strain DUN1, stronger effect = lower value
[9] = locus YDL108W, strain KIN28, stronger effect = lower value
[10] = locus YDL132W, strain cdc53, stronger effect = lower value
[11] = locus YDL214C, strain PRR2, stronger effect = lower value
[12] = locus YDR052C, strain DBF4, stronger effect = lower value
[13] = locus YDR054C, strain cdc34, stronger effect = lower value
[14] = locus YDR226W, strain ADK1, stronger effect = lower value
[15] = locus YDR477W, strain SNF1, stronger effect = lower value
[16] = locus YER123W, strain YCK3, stronger effect = lower value
[17] = locus YER133W, strain GLC7, stronger effect = lower value
[18] = locus YFL009W, strain cdc4, stronger effect = lower value
[19] = locus YFL029C, strain CAK1, stronger effect = lower value
[20] = locus YFR003C, strain YPI1, stronger effect = lower value
[21] = locus YFR019W, strain FAB1, stronger effect = lower value
[22] = locus YFR028C, strain CDC14, stronger effect = lower value
[23] = locus YGR040W, strain KSS1, stronger effect = lower value
[24] = locus YGR052W, strain FMP48, stronger effect = lower value
[25] = locus YGR092W, strain DBF2, stronger effect = lower value
[26] = locus YHR030C, strain SLT2, stronger effect = lower value
[27] = locus YHR079C, strain IRE1, stronger effect = lower value
[28] = locus YHR082C, strain KSP1, stronger effect = lower value
[29] = locus YHR205W, strain SCH9, stronger effect = lower value
[30] = locus YIL147C, strain SLN1, stronger effect = lower value
[31] = locus YJL095W, strain BCK1, stronger effect = lower value
[32] = locus YJL128C, strain PBS2, stronger effect = lower value
[33] = locus YJL157C, strain FAR1, stronger effect = lower value
[34] = locus YJR016C, strain ILV3, stronger effect = lower value
[35] = locus YJR066W, strain TOR1 (second series), stronger effect = lower value
[36] = locus YJR066W, strain TOR1, stronger effect = lower value
[37] = locus YKL048C, strain ELM1, stronger effect = lower value
[38] = locus YKL067W, strain YNK1, stronger effect = lower value
[39] = locus YKL101W, strain HSL1, stronger effect = lower value
[40] = locus YKL193C, strain SDS22, stronger effect = lower value
[41] = locus YKL203C, strain TOR2, stronger effect = lower value
[42] = locus YLR113W, strain HOG1, stronger effect = lower value
[43] = locus YLR133W, strain CKI1, stronger effect = lower value
[44] = locus YLR403W, strain SFP1, stronger effect = lower value
[45] = locus YML070W, strain DAK1, stronger effect = lower value
[46] = locus YMR001C, strain CDC5, stronger effect = lower value
[47] = locus YMR205C, strain PFK2 (second series), stronger effect = lower value
[48] = locus YMR277W, strain FCP1, stronger effect = lower value
[49] = locus YNL006W, strain LST8, stronger effect = lower value
[50] = locus YNL020C, strain ARK1, stronger effect = lower value
[51] = locus YNL161W, strain CBK1, stronger effect = lower value
[52] = locus YNL183C, strain NPR1, stronger effect = lower value
[53] = locus YNL207W, strain RIO2, stronger effect = lower value
[54] = locus YNL222W, strain SSU72, stronger effect = lower value
[55] = locus YNL307C, strain MCK1 (second series), stronger effect = lower value
[56] = locus YOL078W, strain AVO1, stronger effect = lower value
[57] = locus YOL136C, strain PFK27, stronger effect = lower value
[58] = locus YOR061W, strain CKA2, stronger effect = lower value
[59] = locus YOR119C, strain RIO1, stronger effect = lower value
[60] = locus YOR231W, strain MKK1, stronger effect = lower value
[61] = locus YOR329C, strain SCD5, stronger effect = lower value
[62] = locus YPL031C, strain PHO85, stronger effect = lower value
[63] = locus YPL153C, strain RAD53, stronger effect = lower value
[64] = locus YPL204W, strain HRR25, stronger effect = lower value
[65] = locus YPL209C, strain IPL1, stronger effect = lower value
[66] = locus YPL256C, strain CLN2, stronger effect = lower value
[67] = locus YPR025C, strain CCL1, stronger effect = lower value
[68] = locus YPR106W, strain ISR1, stronger effect = lower value
[69] = locus YPR111W, strain DBF20, stronger effect = lower value
[70] = strain NNK1, stronger effect = lower value
[71] = strain TSCII, stronger effect = lower value

Measured: normalized growth

O=C(OCCNc1ccc([N+](=O)[O-])cn1)c1ccc([N+](=O)[O-])o1
inactive: [1] 0.898 | [2] 0.927 | [3] 0.922 | [4] 0.919 | [5] 0.92 | [6] 0.932 | [7] 0.917 | [8] 0.947 and 0.908 | [9] 0.922 | locus YDL134C, strain PPH21, stronger effect = lower value 0.961 | [11] 0.742 | [13] 0.898 | locus YDR150W, strain NUM1, stronger effect = lower value 0.866 | [15] 0.829 | locus YEL061C, strain CIN8, stronger effect = lower value 0.931 | [16] 0.673 | [17] 0.771 | [18] 0.903 | [19] 0.894 | [20] 0.924 | [22] 0.91 | [23] 0.735 | [24] 0.735 | locus YGR229C, strain SMI1, stronger effect = lower value 0.979 | [27] 0.67 | [28] 0.914 | [29] 0.663 | [30] 0.931 | [31] 0.677 | [32] 0.895 | [33] 0.788 | [34] 0.942 | locus YJR043C, strain POL32, stronger effect = lower value 0.968 | [36] 0.78 | [39] 0.737 | [40] 0.899 | [41] 0.822 | locus YLR058C, strain SHM2 (second series), stronger effect = lower value 0.943 | [43] 0.813 | [44] 0.845 | locus YML094W, strain GIM5, stronger effect = lower value 0.896 | [46] 0.915 | [47] 0.884 | [48] 0.904 | locus YMR307W, strain GAS1, stronger effect = lower value 0.817 | [49] 0.933 | [50] 0.81 | locus YNL153C, strain GIM3, stronger effect = lower value 0.957 | [51] 0.902 | [52] 0.684 | [53] 0.9 | [54] 0.915 | locus YNL298W, strain CLA4 (second series), stronger effect = lower value 0.956 | [55] 0.709 | locus YOL006C, strain TOP1, stronger effect = lower value 0.831 | [56] 0.902 | [57] 0.697 | [58] 0.735 | [59] 0.838 | [61] 0.921 | [62] 0.814 | [64] 0.749 | [65] 0.921 | locus YPL241C, strain CIN2, stronger effect = lower value 0.931 | [67] 0.929 | [68] 0.945 | [69] 0.888 | locus YPR135W, strain CTF4, stronger effect = lower value 0.944 | [70] 0.913 | [71] 0.894
0.885 (inactive) and 0.148 (active): [26]
active: locus YAL013W, strain DEP1, stronger effect = lower value 0.848 | locus YBR229C, strain ROT2, stronger effect = lower value 0.816 | locus YCL061C, strain MRC1, stronger effect = lower value 0.86 | [10] 0.888 | [12] 0.81 | [14] 0.887 | [21] 0.583 | locus YGR078C, strain PAC10, stronger effect = lower value 0.786 | [25] 0.17 | locus YHR087W, strain rtc3, stronger effect = lower value 0.744 | locus YJL187C, strain SWE1, stronger effect = lower value 0.86 | [35] 0.391 | locus YJR075W, strain HOC1, stronger effect = lower value 0.795 | [37] 0.772 | [38] 0.708 | locus YLR039C, strain RIC1, stronger effect = lower value 0.449 | locus YLR085C, strain ARP6, stronger effect = lower value 0.727 | [42] 0.444 | locus YLR262C, strain YPT6, stronger effect = lower value 0.703 | [45] 0.609 | locus YMR219W, strain ESC1, stronger effect = lower value 0.809 | locus YMR263W, strain SAP30, stronger effect = lower value 0.827 | locus YNL322C, strain KRE1, stronger effect = lower value 0.913 | locus YNR030W, strain Alg12, stronger effect = lower value 0.776 | [60] 0.572 | locus YPL055C, strain LGE1, stronger effect = lower value 0.738 | [63] 0.351 | [66] 0.624

COC(=O)c1cc([N+](=O)[O-])ccc1S(=O)(=O)Cc1ccc(Cl)cc1
inactive: [1] 0.971 | [2] 0.983 | [3] 0.991 | [4] 0.967 | [5] 0.998 | [6] 0.985 | [7] 0.98 | [8] 0.987 | [9] 0.988 | [10] 0.991 | [11] 0.952 | [12] 0.996 | [13] 0.983 | [14] 0.985 | [15] 0.948 | [16] 0.955 | [17] 0.956 | [18] 0.99 | [19] 0.974 | [20] 0.992 | [21] 0.974 | [22] 0.981 | [23] 0.941 | [24] 1.04 | [25] 0.946 | [26] 0.937 | [27] 0.97 | [28] 0.995 | [29] 0.98 | [30] 0.981 | [31] 0.966 | [32] 0.967 | [33] 0.964 | [34] 0.993 | [35] 0.88 | [36] 0.965 | [37] 0.976 | [38] 0.956 | [39] 0.949 | [40] 0.984 | [41] 1 | [42] 0.957 | [43] 0.951 | [44] 0.957 | [45] 0.958 | [46] 0.984 | [47] 0.957 | [48] 0.992 | [49] 0.996 | [50] 0.96 | [51] 0.988 | [52] 0.97 | [53] 0.98 | [54] 0.988 | [55] 0.976 | [56] 0.991 | [57] 0.952 | [58] 0.948 | [59] 0.973 | [60] 0.98 | [61] 0.984 | [62] 0.955 | [63] 0.951 | [64] 0.95 | [65] 0.983 | [66] 0.945 | [67] 0.987 | [68] 0.985 | [69] 0.984 | [70] 0.982 | [71] 0.981
